Source: PubChem BioAssay (NCI)
Compounds without any hit were thinned out: in the full panel of roughly 83,000, 20% have a hit.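 Step 1: grow cells in 96-well plates. Step 2: add test compound at a single concentration. Step 3: incubate 48 h. Step 4: record percent growth.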 Unmarked numbers belong to inactive results. Active and inactive are the calls of the source. The calls were made as follows: active = growth percent below 10; inactive = the rest.

The compounds below were run on MDA-MB-468 breast (assay: NCI-60 one-dose screen, 48 h (100 = growth as untreated, 0 = no growth, -100 = all killed)). Conditions: 10 µM unless noted.

| SMILES | growth |
| --- | --- |
| O=C1C(Cl)=C(Nc2cccc3ccccc23)C(=O)c2ccccc21 | -3.45% (active) |
| O=C(CSc1nc2ccccc2c(=O)n1-c1ccccc1)N/N=C/c1ccc(Oc2ccc(Cl)cc2)cc1 | 71.6% |
| CC1C(=O)c2ccccc2CC1C(=O)O (centres undefined) | 118% |
| O=[P@@]1(c2ccccc2)O[C@H](COCc2ccccc2)[C@@H](OCc2ccccc2)[C@H](OCc2ccccc2)[C@H]1O | 21.3% |
| C[N+]1(CCc2ccccc2)CCC(CCC2CC[N+](C)(CCc3ccccc3)CC2)CC1 (centres undefined) | 28.8% |
| CCCCCc1ccc(S(=O)(=O)Nc2cc(-c3csc(NC(=O)CN4CCN(C)CC4)n3)ccc2N2CCN(C)CC2)cc1 | 51.7% |
| CSc1nc2sc3cc(Cl)c(Cl)cc3n2c(=N)c1C#N | 72.6% |
| CC1(C)CC[C@]2(c3nnc(-c4ccncc4)o3)CC[C@H]3C(=CC[C@H]4[C@@]3(C)CC[C@H]3C(C)(C)C(=O)CC[C@]43C)[C@@H]2C1 | 62.2% |
| CCCCCCCCCCCCCCCCC(=O)O.CCCCCCCCCCCCCCCCCC(=O)O.CCCCCCCCCCCCCCCCCC(=O)O.CCCCCCCCCCCCCCCCCC(=O)O.CCCCCCCCCCCCCCCCCC(=O)O.CO[CH-]OC12COC1CC(O)C1(C)C(O)C(OC(C)O)C3=C(C)C(OC(=O)C(O)C([NH-])c4ccccc4)CC(O)(C(OC(=O)c4ccccc4)C21)C3(C)C.[Cu+].[Zn].[Zn].[Zn].[Zn].[Zn] (centres undefined) | -13.3% (active) |
| C#C[C@]1(O)CC[C@H]2[C@@H]3CC=C4c5sc(Nc6cc(C)cc(C)c6)nc5CC[C@]4(C)[C@H]3CC[C@@]21C | -11.3% (active) |
| COc1ccc(-c2csc(N/N=C/c3c(-c4ccc(S(C)(=O)=O)cc4)nc4ccccn34)n2)cc1 | 106% |
| O=C(/C=C/c1ccccc1)c1ccccc1 | 74.8% |
| O=C1c2ccc3c4c5ccc(c24)C(=O)N1CCCOCCCCOCCCNCc1ccc(cc1)CNCCCOCCCCOCCCN(C3=O)C5=O | -81.4% (active) |
| N/C(=N\c1nc2ccccc2s1)NC(=O)Nc1ccccc1 | 31.4% |
| CN1C(=O)N(C)C2Nn3c(s/c(=C\c4ccc(C(F)(F)F)cc4)c3=O)=NC21 (centres undefined) | 98.5% |
| Cc1nn(-c2ccccc2)c2ncc3c(c12)C(=O)N(Cc1ccccc1)C3=O | 77.8% |
| COc1ccc(-c2ccc(-c3ccc(C(=N)N)cn3)o2)cc1Cl | -9.43% (active) |

| SMILES | growth |
| --- | --- |
| CCc1cnc2ccccc2c1/C=C/c1ccc(N(C)C)cc1 | 24.9% |
| COc1ccc(NC(=O)CSc2oc(-c3ccccc3)nc2S(=O)(=O)c2ccc(Cl)cc2)c(OC)c1 | 57.8% |
| N#C/C(=C\c1ccc(-c2ccc(Cl)c(Cl)c2)o1)c1nc(-c2ccco2)cs1 | -38.2% (active) |
| CCOc1ccc2nc(NC(=O)Nc3ccccc3C)sc2c1 | 20.4% |
| FC(F)(F)c1ccc2c(c1)N(CCCN1CCN(C3CC3)CC1)c1ccccc1S2 | 54.1% |
| COC(=O)Nc1ccc(-c2nc(-c3cccc(OC)c3)c(-c3ccnc(Br)c3)[nH]2)cc1 | 39.1% |
| Cc1cc(NCc2cc(Nc3ccnc4cc(Cl)ccc34)ccc2F)nc(N2CCN(C)CC2)n1 | -45.9% (active) |
| CCOC(=O)c1cnn(CC(C)O)c1NC(=O)NCc1cccc(F)c1 (centres undefined) | 105% |
| NC(N)=Nc1ccc(Nc2cccc(Oc3ccc(Cl)c(C(F)(F)F)c3)c2)cn1 | 8.19% (active) |
| Nc1ncnc(Nc2ccc(C(F)(F)F)cc2)n1 | 108% |
| O=C(/C=C/CN1CCOCC1)Nc1cc2c(Nc3ccc(F)c(Cl)c3F)ncnc2cc1OCCOC(F)F | -17.6% (active) |
| COc1ccc(/C=N/NC(=O)COCC(=O)N/N=C/c2ccc(OC)cc2)cc1 | 100% |
| CNC(=O)c1cc(Oc2cccc3nc(NC(=O)Nc4ccc(F)cc4F)ccc23)ccn1 | 42.1% |
| CSc1nc(=S)c2nc(SC)n(-c3ccccc3)c2[nH]1 | 91.1% |
| CCO/C=N/C1=C(C#N)C(c2ccc(OC)cc2)c2sc3c(CC)cccc3c2O1 (centres undefined) | -21.1% (active) |
| COc1cc(OCc2cccc(-c3ccc(C(O)c4nccs4)cc3)c2C)cc(OC)c1C=O (centres undefined) | -36.5% (active) |
| O=C(NNc1nc(Cl)nc(N2CCN(C(c3ccccc3)c3ccccc3)CC2)n1)c1ccccc1 | -47.2% (active) |
